Results from PubChem BioAssay AID602283 (Johns Hopkins Ion Channel Center, 2012).
The whole screen tested about 1,100 compounds, of which about 940 (85%) were called active.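 Rule for the calls: active = inhibition exceeding 3 SD of buffer-only control wells (cut at about 26% in these data); inactive = the rest.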 So high a share suggests a set chosen from earlier hits. A selection follows.

Assay: carbachol calcium response changes in non-induced cells, primary screen, counter-screen for RGS4 activator project, cell-based, HEK293 M3R, non-induced RGS4, Fluo-4 calcium (AID 602283);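 note: percent drop in integrated peak-minus-baseline over baseline Fluo4 ratio after carbachol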
Conditions: HEK293 M3R non-induced RGS4, Fluo4 calcium flux, at 10 µM, stronger effect = higher value, after carbachol challenge at its EC90

Row | SMILES | inhibition
1 | COc1ccc(CN(C)C(=O)c2cc(-c3ccc(C)cc3C)nc3ccccc23)c(OC)c1OC | 51.3% (active)
2 | CC(C)C(c1nnnn1CCc1ccccc1)N1CCN(C(=O)c2ccco2)CC1 (stereo not given) | 25.8% (active)
3 | CCOc1ccc(C(CC(=O)O)NC(=O)COc2ccccc2)cc1 (stereo not given) | 0% [the number is a placeholder, only the call stands] (inactive)
4 | CCCCCC(O)(CCN1CCCCC1)c1ccccc1 (stereo not given) | 95.3% (active)
5 | CN(C)CCOc1ccc(Cl)cc1C(C)(C)C | 47.8% (active)
6 | Cc1cccc(-c2nc3ccc(C(=O)NCCN4CCN(C)CC4)cc3nc2-c2cccc(C)c2)c1 | 93.8% (active)
7 | Cc1cc2oc3ccc(NCCC4CCCN4C)cc3c(=O)c2cc1C (stereo not given) | 87.8% (active)
8 | Cc1ccc(N2C(=O)CC(Nc3cccc4ccccc34)C2=O)cc1 (stereo not given) | 0% [the number is a placeholder, only the call stands] (inactive)
9 | Cc1nn(C)cc1N1C(=O)c2cccc3c(N)ccc(c23)C1=O | 101% (active)
10 | Cc1ccc(OS(=O)(=O)c2ccc(-c3csc(C)n3)s2)c(C)c1 | 33.8% (active)
11 | Cc1ccc(C)c(N2CCN(C(=O)CCCn3c(=O)c4cccn4c4cccnc43)CC2)c1 | 55.3% (active)
12 | Cc1ccc(OCCCCN2CCCCC2)c(Br)c1 | 0% [the number is a placeholder, only the call stands] (inactive)
13 | S=c1[nH]nc(-c2ccc(Cl)cc2)n1CC1CCCO1 (stereo not given) | 0% [the number is a placeholder, only the call stands] (inactive)
14 | CN(C)S(=O)(=O)N1CCC(Oc2cccc(C(=O)NCCCC3CCCC3)c2)CC1 | 61.8% (active)
15 | COC(=O)c1ccc(CN2CCC(CO)(Cc3ccc(OC)cc3)CC2)cc1 | 70.8% (active)
16 | CCC1CCCCN1CCCNC(=O)c1cc2c(Cl)nc3ccccc3c2s1 (stereo not given) | 71.8% (active)
17 | COc1ccc(C(=O)Nc2nc(-c3ccc(S(=O)(=O)N4CCOCC4)cc3)cs2)cc1 | 36.3% (active)
18 | O=C(c1cccs1)C1C(c2ccc(Br)cc2)NC(=S)NC1(O)C(F)(F)F (stereo not given) | 90.8% (active)
19 | O=S(=O)(c1ccc(Br)cc1)n1ccc2ccccc21 | 36.8% (active)
20 | Cc1cccc(-c2nc(Nc3ccc(O)cc3)c3ccccc3n2)c1 | 35.3% (active)
21 | COc1ccc(-c2cc(C(=O)N(C)Cc3ccccc3)c3ccccc3n2)cc1 | 72.3% (active)
22 | Cc1ccc(C)c(N2CCN(C(=O)CCCCCn3c(=S)[nH]c4ccc(N5CCOCC5)cc4c3=O)CC2)c1 | 52.8% (active)
23 | O=C(Cn1c(N2CCN(C/C=C/c3ccccc3)CC2)nc2ccccc21)c1ccccc1 | 91.8% (active)
24 | COc1ccc(/C=C(\C#N)c2c[nH]c3ccccc23)cc1 | 70.8% (active)
25 | COc1ccc(C(=O)NC2CCCc3c2cnn3-c2cccc(C)c2C)c(OC)n1 (stereo not given) | 64.8% (active)

Row | SMILES | inhibition
26 | COc1ccccc1C(CNC(=O)c1cccc(NS(=O)(=O)c2ccc(Br)cc2)c1)N(C)C (stereo not given) | 51.3% (active)
27 | C#CC(CCN1CCCCC1)(OC)c1ccccc1 (stereo not given) | 63.8% (active)
28 | COc1cccc(CNC(=O)CCC2CCCN(Cc3ccc(OC(F)F)cc3)C2)c1 (stereo not given) | 83.8% (active)
29 | OC(CN=c1sc2ccccc2n1CC(O)COc1ccccc1)COc1ccccc1 (stereo not given) | 92.8% (active)
30 | CCOC(=O)c1c(NC(=O)NC(C)(C)C)sc2c1CCN(C)C2 | 0% [the number is a placeholder, only the call stands] (inactive)
31 | CCCN(CCc1ccccc1)C1CCc2c(O)cccc2C1 (stereo not given) | 34.8% (active)
32 | COc1ccc(CN2CCCC(C(=O)c3ccc(Cl)cc3)C2)cc1Cn1cncn1 (stereo not given) | 68.8% (active)
33 | CN(C)c1ccc(/C=C2\NC(=S)N(Cc3ccccc3)C2=O)cc1 | 62.8% (active)
34 | N=c1c2c3c(sc2nc2n1CCCCC2)CCCC3 | 55.8% (active)
35 | O=C(CN1CCCCCC1)Nc1ccc(S(=O)(=O)N2CCCCC2)cc1 | 83.8% (active)
36 | COc1cc(/C=C(\C#N)c2nc3ccccc3[nH]2)ccc1O | 61.3% (active)
37 | Cc1ccc(SCC(=O)c2cc(C)c(OC(=S)N(C)C)c(C)c2)cc1 | 42.8% (active)
38 | Cc1ccccc1C(OCCN(C)C)C1CCCCC1 (stereo not given) | 95.3% (active)
39 | CN1CCN(C(=O)N2c3ccccc3CCc3ccccc32)CC1 | 57.3% (active)
40 | Oc1ccccc1N1CCN(c2ncnc3sc(-c4ccccc4)cc23)CC1 | 26.3% (active)
41 | OCCC1CN(Cc2ccc3nsnc3c2)CCN1C1CCCC1 (stereo not given) | 43.8% (active)
42 | CCc1ccccc1NC(=O)[C@@H]1CCC(=O)N1C1OC(=O)c2c1ccc(OC)c2OC (stereo not given in full) | 0% [the number is a placeholder, only the call stands] (inactive)
43 | CCC1C=C(c2ccccc2)C=CN=C1N(CC)CC (stereo not given) | 83.8% (active)
44 | CCc1c(C)sc(NC(=O)c2ccc(Br)o2)c1C(=O)OC | 0% [the number is a placeholder, only the call stands] (inactive)
45 | COc1cccc(/C=N/Nc2cc(C)nc(-c3ccccc3O)n2)c1O | 85.8% (active)
46 | COc1cccc(-c2cc3nc4c(c(N5CCC6(CC5)OCCO6)n3n2)CCCC4)c1 | 31.8% (active)
47 | Cc1oc2c(F)c(F)c(F)c(F)c2c1S(=O)(=O)Nc1cccc(C(F)(F)F)c1 | 88.8% (active)
48 | Cc1ccnc(SCCn2c(N(C)Cc3ccccc3)nc3c2c(=O)n(C)c(=O)n3C)n1 | 28.3% (active)
49 | Cc1nc(N2CCN(c3ccccn3)CC2)c2c(C)c(C(=O)Nc3ccc(F)cc3)sc2n1 | 72.8% (active)
50 | CCOC(=O)C1=C(NC(=S)NC(=O)c2ccccc2)c2ccccc2CC1(C)C | 61.3% (active)
